# Source: PubChem (National Center for Advancing Translational Sciences (NCATS))
# Rows were chosen to be rich in hits. Some 7.5% of all compounds tested hit in one or more screens of this group.
# Rab9 promoter act – activates the Rab9 promoter; Huh7 Rab9 promoter-luciferase reporter, luminescence, 24 h; Potency, µM (highest dose often 9.22 µM), for the others: at the highest dose activation, negative = inhibition, actives largely listed as activators; 320,000 tested, 2.8% active; AID 485297; note: % of control where 0% means no effect; nearly all actives have a fitted effect of over 60% in size
#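 Using Huh7 cells stably transfected with Rab9 promoter–luciferase, compounds were incubated 24 h at 37 °C, 5% CO2; luciferase luminescence was read 10 min after reagent addition.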
# Luc counter – blocks Kinase-Glo luciferase, a counter-screen artifact | Q27757 | Kinase-Glo luciferase, ATP luminescence, 8 min | Potency, µM (top dose mostly 38.3 µM), without a hit: at the highest dose activity change, negative = inhibition, hits mostly inhibitors | 200,000 tested, 0.28% active; note: % is set by controls: 0 for no effect and ±100 for the full control effect; nearly all actives have a fitted effect of over 60% in size
#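 Inhibition of Kinase-Glo luciferase light generation was assessed at 10 uM ATP in pH 7.2 imidazole buffer, with luminescence measured after eight minutes at ambient temperature.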
# ELG1 genotox – genotoxicity induction in ELG1-luciferase HEK293T cells; HEK293T ELG1-luciferase reporter, luminescence, 16 h; Potency, µM (doses to about 46 µM), inactives show at the top dose activity change, positive = activation, actives largely listed as activators; 330,000 tested, 1.3% active; AID 504466; note: % of control where 0% means no effect; nearly all actives have a fitted effect of over 60% in size
#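 ELG1-luciferase HEK293T cells, 2,000/well; compound pinned in; 16 hr, 37 °C, 5% CO2; ONE-Glo, 30 min RT; luminescence on CCD imager.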
# NPC1 prom act – activates the NPC1 promoter | AID 485313 | Potency, µM (titrated, usually from 9.22 µM), for the others: top-dose activation, most hits filed as activators | Huh7 NPC1 promoter luciferase reporter, 24 h | 320,000 tested, 2.4% active; note: % of control where 0% means no effect; nearly all actives have a fitted effect of over 60% in size
#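 Cells: Huh7 expressing luciferase under the NPC1 promoter, 1500/well. Seeded 2 h, compound added, incubated 24 h at 37 °C. Luciferase reagent, 10 min ambient, then luminescence.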
# SMN2 splice up – SMN2 splice variant enhancement. HEK293 SMN2-luciferase splicing reporter, luminescence, 30-36 h. Potency, µM (series often up to 46.1 µM), inactives show at the highest dose activity change, positive = activation, usual class: activators. 210,000 tested, 2.8% active. AID 1458; note: % of control where 0% means no effect; nearly all actives have a fitted effect of over 55% in size
#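 HEK293 cells carry an SMN2 minigene-luciferase reporter in which exon 7 inclusion puts luciferase in frame. Cells were seeded at 2000 cells/well, attached for 10-12 hours, then exposed to compounds for 30-36 hours at 37C before ONE-Glo luminescence.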
# FLuc modulator – counter-screen for miR-21 project: firefly luciferase inhibitors or activators; P08659; purified FLuc, Km substrates, luminescence inhibition; Potency, µM (series often up to 57.5 µM), for the others: at the highest dose activity change, negative = inhibition, most hits filed as inhibitors; 360,000 tested, 6.9% active; AID 588342;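 note: plate controls were vehicle for no effect and reference inhibitor for full effect; nearly all actives have a fitted effect of over 55% in size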
# Target sequence (P08659 whole entry, looked up): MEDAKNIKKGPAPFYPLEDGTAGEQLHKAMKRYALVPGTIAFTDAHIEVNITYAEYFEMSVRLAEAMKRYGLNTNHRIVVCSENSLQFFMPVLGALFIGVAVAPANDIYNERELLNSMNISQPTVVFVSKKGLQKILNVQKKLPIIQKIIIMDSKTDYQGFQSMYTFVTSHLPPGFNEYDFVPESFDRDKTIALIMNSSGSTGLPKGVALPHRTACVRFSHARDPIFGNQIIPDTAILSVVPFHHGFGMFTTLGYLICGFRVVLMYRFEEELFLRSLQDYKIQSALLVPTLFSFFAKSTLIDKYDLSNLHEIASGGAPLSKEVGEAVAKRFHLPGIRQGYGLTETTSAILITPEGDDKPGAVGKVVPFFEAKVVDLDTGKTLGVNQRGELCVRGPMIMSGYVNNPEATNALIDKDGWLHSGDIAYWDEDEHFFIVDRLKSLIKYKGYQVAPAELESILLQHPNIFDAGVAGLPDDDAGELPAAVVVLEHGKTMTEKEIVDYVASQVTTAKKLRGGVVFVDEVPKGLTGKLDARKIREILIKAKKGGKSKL
#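 Purified P. pyralis luciferase, 10 nM final, with Km-level 10 uM D-luciferin and 10 uM ATP in 50 mM Tris acetate pH 7.5, 10 mM Mg acetate, 0.01% Tween-20, 0.05% BSA; 6-point qHTS titration about 60 µM downward; luminescence read.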
# * hit, by the source's call; ? = inconclusive; . = no result shown; [ ] = dose if it differs, or a comment. Calls come from the whole dose curve; as a rule, active = well fitted curve in the direction sought with a large enough effect; inconclusive = small, poorly fitted or top-dose-only effect, or another doubt; inactive = no such curve, though single readings can be large; an effect the other way counts as inactive or inconclusive. Potency is the fitted concentration of half-maximal effect.
SMILES,Rab9 promoter act,Luc counter,ELG1 genotox,NPC1 prom act,SMN2 splice up,FLuc modulator
c1ccc(CSc2ccc(-c3ccco3)nn2)cc1,1.8µM*,-6%,8.2µM*,4µM*,13µM*,2.4µM*
CCOC(=O)CN1N=C(/C=C/c2ccc(C)cc2)CCC1=O,-5%,-2%,4%,1%,9%,?
CCn1cnc2cc(NS(=O)(=O)c3ccc(OC)c(OC)c3)ccc21,-2%,.,0%,0%,.,-1%
CN(Cc1ccccc1)C(=O)c1cc(-c2cccc(Cl)c2)on1,.,.,.,.,1%,?
COC(=O)C1C(=O)c2c([nH]c(C(=O)OC3CCCC3)c2C)CC1C (stereo not drawn),.,13%,.,.,14µM*,2.4µM*
Cn1c(=O)n(C)c2cc(N3CCCCC3)c(NC(=O)c3c(F)cccc3F)cc21,.,.,.,.,-8%,-1%
CCOC(=O)c1ccc(NC(=O)N2CCOc3ccccc32)cc1,.,.,.,.,.,0%
O=C(c1ccc(C(=O)N2CCCc3ccccc32)s1)N1CCCc2ccccc21,0%,0%,-9%,-1%,-38%,-1%
CCN(c1ccc(OC)cc1)S(=O)(=O)c1ccc2[nH]c(=O)ccc2c1,.,.,.,.,.,5.4µM*
Cc1cc(C)c(NC(=O)c2cc3c(=O)n4ccccc4nc3n2C)c(C)c1,.,.,.,.,.,-3%
COc1ccc(NC(=O)c2csc3c2CCCCC3)cc1,.,.,.,.,7.9µM*,5.4µM*
COc1cc2c(cc1OC)n(CC(=O)c1ccc(C)cc1)c(=O)n1nc(CCn3nc(C)cc3C)nc21,.,.,.,.,.,-1%
Cc1ccc(NC(=S)NNC(=O)c2nn(C)c(C)c2Cl)cc1,3.2µM*,-1%,16%,?,?,-2%
Nc1nc(N)nc(-c2cc(O)ccc2O)n1,10%,.,-3%,?,.,-19%
CCCc1nnc(NC(=S)Nc2ccccc2)s1,2.5µM*,0%,?,?,?,?
COc1cccc(-c2nc3ccccc3s2)c1O,?,-12%,1.5µM*,?,7.1µM*,0.34µM*
CCOC(=O)c1cnn(-c2ncnc3c2oc2ccccc23)c1N,1.1µM*,-5%,1.6µM*,1.3µM*,10µM*,1.1µM*
CC1CCC(NC(=O)c2ccc(CS(=O)(=O)c3cccc(C(F)(F)F)c3)o2)CC1 (stereo not drawn),.,.,.,.,-12%,4%
COc1cccc(C(=O)NCCC2=CCCCC2)c1OC,4µM*,0%,?,?,13µM*,-9%[2.3 µM]
O=C(N/N=C/c1cccc(O)c1)c1ccccc1O,8%,.,?,1%,.,1.5µM*
CCOC(=O)C1CCN(C(=O)CNC(=O)c2nn(-c3ccc(OC)cc3OC)c(=O)c3ccccc23)CC1,13%,.,10%,4%,.,9.5µM*
Cc1nnc(SCC(=O)c2ccc(C(C)C)cc2)s1,?,-1%,10%,29%,5%,9.5µM*
Cc1ccc(C(=O)CSc2nsc(C)c2C#N)cc1,3.2µM*,4%,?,3.5µM*,13µM*,11µM*
Oc1ccccc1Nc1ncnc2c1oc1ccccc12,6%,0%,?,-3%,-1%,-2%
CC(=O)CCc1ccc(OCC(=O)Nc2cccc(S(=O)(=O)N(C)c3ccccc3)c2)cc1,-12%,.,-2%,-2%,.,11µM*
SMILES,Rab9 promoter act,Luc counter,ELG1 genotox,NPC1 prom act,SMN2 splice up,FLuc modulator
CCc1ccc(-c2nn(CC(=O)NCc3ccccc3)c3c2cnc2ccc(F)cc23)cc1,.,.,.,.,.,4%
O=C(/C=C/c1ccco1)Nc1nc(-c2ccc(F)c(F)c2)cs1,2%,.,-10%,4%,.,?
Cc1oc2c(c1C(=O)Nc1cccc(Br)c1)C1=NCCN1C=N2,.,.,.,.,.,2%
COc1cccc(C(=O)COC(=O)c2cccs2)c1,5%,.,?,?,.,0.48µM*
COCCNC(=S)NNC(=O)c1cc(C2CC2)nc2ccccc12,-8%,.,1%,-7%,.,12µM*
CCCN(c1ccccc1F)S(=O)(=O)c1cc(-c2cc(C)no2)ccc1C,.,.,.,.,.,-2%
CCN(CC)C(=O)Oc1ccc2c(=O)c(-c3ccccc3)coc2c1,3.5µM*,-13%,?,1.6µM*,?,6µM*
CCc1ccc2oc(-c3cc(NC(=O)c4cccs4)ccc3Cl)nc2c1,.,.,.,.,-16%,?
CC1=CC(=C(C#N)c2nc3ccccc3s2)C=C(C)N1c1ccc(F)cc1,30%,-1%,13%,24%,?,3.4µM*
CS(=O)(=O)c1ccc2nc(NC(=O)c3ccc(Cl)cc3)sc2c1,24%,.,0%,3%,.,?
Clc1ccc(C#Cc2cccnc2)cc1,24%,.,13%,19%,.,13µM*
CCCCC#Cc1nc(NC)c2ncn([C@@H]3O[C@H](CO)[C@@H](O)[C@H]3O)c2n1,0%[46.1 µM],.,.,4%[46.1 µM],.,.
Cc1ccc(/C=N/Nc2ccc(F)cc2F)s1,?,.,?,1.6µM*,.,13µM*
CCn1c(SCC(=O)c2cc(C)n(CC3CCCO3)c2C)nc2ccccc21 (stereo not drawn),?,1%,6%,25%,-7%,27µM*
O=C(O)c1ccc(Cl)c(S(=O)(=O)Nc2cccc(C(=O)Nc3cccc(C(F)(F)F)c3)c2)c1,1%,5%,1%,-1%,-5%,15µM*
CCC(=O)N1CCc2cc(Br)cc(S(=O)(=O)NCCc3ccc(C)cc3)c21,.,.,.,.,.,0%
O=C(NCCSc1ccccc1)c1ccc(Br)cc1,0.56µM*,-4%,3.3µM*,0.79µM*,6.3µM*,1.3µM*
Cc1ccc(Cl)cc1N1CCN(C(=O)c2cc(S(=O)(=O)N3CCCCC3)cn2C)CC1,.,.,.,.,.,3%
COc1ccc2c(c1)O[C@@H](c1cccc(C(F)(F)F)c1)[C@H](OC(=O)Nc1cc(OC)c(OC)c(OC)c1)C2=O,.,3%,.,.,-2%,.
O=C(/C=C/c1cccs1)NC(=S)Nc1ccccc1,?,1%,1%,19%,15%,27µM*
Cc1cccc(N2CCN(c3cc(C)nc4c(-c5ccc(Cl)cc5)c(C)nn34)CC2C)c1 (stereo not drawn),.,.,.,.,.,1%
COCCc1nn2c(=O)cc(COC(=O)c3ccccc3C)nc2s1,.,.,.,.,.,3%
O=C(Nc1cccc(F)c1)N1CC2(CCN(C(=O)c3cc(C(F)(F)F)cc(C(F)(F)F)c3)CC2)C1,.,-5%,.,.,-8%,.
COCCCNC(=O)CCCn1c(=O)c2cccn2c2ccccc21,.,.,.,.,.,-7%
